The values below come from ChEMBL document CHEMBL2218924, “A broad activity screen in support of a chemogenomic map for kinase signalling research and drug discovery” (Biochem J, 2013).

Molecules are shown by their SMILES.

The target in this test is T1, Testis-specific serine/threonine-protein kinase 2 (Homo sapiens) (UniProt Q96PF2).
T1 sequence (whole entry): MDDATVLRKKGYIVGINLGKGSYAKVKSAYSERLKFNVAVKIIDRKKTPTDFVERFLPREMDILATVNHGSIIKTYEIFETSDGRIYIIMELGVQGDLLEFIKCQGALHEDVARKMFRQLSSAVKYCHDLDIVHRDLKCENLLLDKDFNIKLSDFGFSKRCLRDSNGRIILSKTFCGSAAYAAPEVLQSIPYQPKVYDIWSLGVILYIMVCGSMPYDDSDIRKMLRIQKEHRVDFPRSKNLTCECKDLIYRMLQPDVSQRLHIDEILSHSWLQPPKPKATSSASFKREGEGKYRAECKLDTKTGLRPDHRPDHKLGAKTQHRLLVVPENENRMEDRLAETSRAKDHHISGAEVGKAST
Particulars: at 1 µM.
For orientation: residual activity means the signal under treatment as a percentage of the control signal. Take `O=C(Nc1nc2ccccc2n1CCN1CCOCC1)c1cccc([N+](=O)[O-])c1`: the residual activity amounted to 102%. Regarding `COc1ccc(C(=O)Nc2sc3c(c2C(N)=O)CCCC3)cc1OC`, the residual activity turned out to be 94%. Under `Oc1ccc(-c2nc(-c3ccc(F)cc3)c(-c3ccncc3)[nH]2)cc1` stands 103%; under `COc1cccc(-c2cc(=O)c3ccccc3o2)c1N`, 89%. Turning to `COc1cc2ncc(-c3ccccc3)nc2cc1OC`, the residual activity stood at 76%. `COc1ccc(OC)c2c(=S)c3ccccc3[nH]c12`: the residual activity is 106%.

Turning to `CC(C)n1cnc2/c(=N/c3cccc(Cl)c3)nc(NCCO)[nH]c21`, the residual activity is 88%. Under `COc1ccc(CNc2nc(N(CCO)CCO)nc3c2ncn3C(C)C)cc1` stands 98%. Turning to `Cc1nc(-c2ccccc2)c(-c2ccncc2)o1`, the residual activity turned out to be 97%. The figure for `O=C(c1ccccc1)c1ccc(N2CCOCC2)cc1O` is 87%; for `Oc1ccc(Nc2nc(-c3ccc(Cl)cc3)cs2)cc1` it is 101%; for `O=C1NC(=O)/C(=C\c2ccc3nccnc3c2)S1` it is 90%. `O=C1NC(=O)c2cc(Nc3ccc(F)cc3)c(Nc3ccc(F)cc3)cc21`: the residual activity is 91%. The figure for `Cc1ccc(S(=O)(=O)/C=C/C#N)cc1` is 92%; for `CO[C@H]1C[C@@H]2CC[C@@H](C)[C@@](O)(O2)C(=O)C(=O)N2CCCC[C@H]2C(=O)O[C@H]([C@H](C)C[C@@H]2CC[C@@H](O)[C@H](OC)C2)CC(=O)[C@H](C)/C=C(\C)[C@@H](O)[C@@H](OC)C(=O)[C@H](C)C[C@H](C)/C=C/C=C/C=C/1C` it is 90%.

`O=C1NC(=O)/C(=C/c2ccc3c(c2)OC(F)(F)O3)S1`: the residual activity was found to be 93%. Under `COc1cc2nccc(Oc3ccc(NC(=S)NC(=O)c4ccccc4C)cc3)c2cc1OC` stands 94%; under `Oc1cccc(-c2nc(N3CCOCC3)c3oc4ncccc4c3n2)c1`, 93%; under `Nc1n[nH]c2nc3ccccc3nc12`, 95%. Under `CO[C@@H]1[C@H](N(C)C(=O)c2ccccc2)C[C@H]2O[C@]1(C)n1c3ccccc3c3c4c(c5c6ccccc6n2c5c31)C(=O)NC4` stands 51%; under `O=C1Cc2c([nH]c3ccc(Br)cc23)-c2ccccc2N1`, 96%; under `c1ccc(-c2n[nH]c3c2oc2ccccc23)cc1`, 96%.

For `COc1ccc(S(=O)(=O)N(CCO)c2ccccc2CN(C)C/C=C/c2ccc(Cl)cc2)cc1`, the residual activity was 101%. As to `CCCC(=O)Oc1ccc2[nH]c(C(=O)c3cc4ccccc4[nH]3)cc2c1`, the residual activity was found to be 96%.

For `Nc1cccc(-c2cc3c(Oc4cccc(O)c4)ncnc3[nH]2)c1`, the residual activity was 82%. Under `CN(C)c1ccc(/C=C2\C(=O)Nc3ccccc32)cc1` stands 92%; under `O=C1C(Cl)=C(N2C(=O)CCC2=O)C(=O)c2ccccc21`, 84%.

`Nc1nc(Nc2ccc(S(N)(=O)=O)cc2)nn1C(=S)Nc1c(F)cccc1F`: the residual activity turned out to be 61%. Under `NC(=O)Nc1sc(-c2ccc(F)cc2)cc1C(N)=O` stands 88%. `O=C1c2ccccc2-[n+]2ccc3c([nH]c4ccccc43)c21`: the residual activity is 98%. Under `CCN(CC)CCCCN1c2ccccc2Oc2ccc(Cl)cc21` stands 109%; under `O=c1cc(N2CCOCC2)oc2c1ccc1ccccc12`, 95%.

As to `N#C/C(=C1/Nc2ccccc2S1)c1ccnc(NCCc2cccnc2)n1`, the residual activity came to 82%. The figure for `Cc1cc2ncc(-c3ccccc3)nc2cc1C` is 91%. Under `Cc1nc2cc3nc(-c4cccs4)cnc3cc2n1C` stands 104%; under `CCOC(=O)c1c(C)[nH]c(/C=C2\C(=O)Nc3ccccc32)c1C`, 90%; under `Nc1ncnc2c1cnn2-c1ccccc1`, 93%. The figure for `CC(=O)O/N=C1\C(=C2\C(=O)Nc3cc(Br)ccc32)Nc2ccccc21` is 79%; for `CCOc1cc2ncnc(Nc3cccc(Br)c3)c2cc1OCC` it is 82%; for `C[C@@H](N)[C@H]1CC[C@H](C(=O)Nc2ccncc2)CC1` it is 102%.
